Source: PubChem (National Center for Advancing Translational Sciences (NCATS))
Sampled rows, rich in hits. Any-hit rate of the full collection: about 9.4%.
Rab9 promoter act: activates the Rab9 promoter; Potency, µM (top dose mostly 9.22 µM), for the others: at the highest dose activation, negative = inhibition, actives largely listed as activators; 320,000 tested, 2.8% active; Huh7 Rab9 promoter-luciferase reporter, luminescence, 24 h; also: % of control where 0% means no effect; nearly all actives have a fitted effect of over 60% in size
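Steps: seed 1500 Huh7 Rab9-luc cells per well, rest 2 h at 37 °C; add compound in DMSO; incubate 24 h; add luciferase reagent, 10 min ambient; read luminescence.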
ELG1 genotox: inducers of genotoxicity in HEK293T ELG1-luciferase cells; HEK293T ELG1-luciferase reporter, luminescence, 16 h; Potency, µM (highest dose often 46 µM), inactives show top-dose activity change, positive = activation, actives largely listed as activators; 330,000 tested, 1.3% active; AID 504466; also: % of control where 0% means no effect; nearly all actives have a fitted effect of over 60% in size
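Quantitative HTS format in 1536-well plates. HEK293T ELG1-luciferase reporter cells receive test compound and are incubated 16 hr at 37 °C, 5% CO2; ONE-Glo added, 30 min room temperature, then luminescence read.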
ELG1 DNA repair: inhibitors of ELG1-dependent DNA repair in HEK293T cells. Potency, µM (series often up to 46.1 µM), for inactives: at the top dose activity change, negative = inhibition, most hits filed as inhibitors. HEK293T ELG1-luciferase reporter, luminescence, 16 h; DNA damage induced by 5-fluorouridine. 330,000 tested, 2.3% active; also: % is scaled to controls: 0 for no effect and ±100 for the full control effect; nearly all actives have a fitted effect of over 55% in size
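Cells (2,000 per well) received 5-fluorouridine plus test compound or DMSO and were incubated 16 hr at 37 °C, 5% CO2. Luciferase activity was read by luminescence 30 min after ONE-Glo addition; signal suppression marked inhibition of damage-induced ELG1 function.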
FLuc modulator: firefly luciferase modulation, counter-screen for miR-21 project. P08659. purified FLuc, Km substrates, luminescence inhibition. AID 588342. Potency, µM (titrated, usually from 57.5 µM), inactives show top-dose activity change, negative = inhibition, usual class: inhibitors. 360,000 tested, 6.9% active;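 also: plate controls were vehicle for no effect and reference inhibitor for full effect; nearly all actives have a fitted effect of over 55% in size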
Target sequence (P08659 whole entry, looked up): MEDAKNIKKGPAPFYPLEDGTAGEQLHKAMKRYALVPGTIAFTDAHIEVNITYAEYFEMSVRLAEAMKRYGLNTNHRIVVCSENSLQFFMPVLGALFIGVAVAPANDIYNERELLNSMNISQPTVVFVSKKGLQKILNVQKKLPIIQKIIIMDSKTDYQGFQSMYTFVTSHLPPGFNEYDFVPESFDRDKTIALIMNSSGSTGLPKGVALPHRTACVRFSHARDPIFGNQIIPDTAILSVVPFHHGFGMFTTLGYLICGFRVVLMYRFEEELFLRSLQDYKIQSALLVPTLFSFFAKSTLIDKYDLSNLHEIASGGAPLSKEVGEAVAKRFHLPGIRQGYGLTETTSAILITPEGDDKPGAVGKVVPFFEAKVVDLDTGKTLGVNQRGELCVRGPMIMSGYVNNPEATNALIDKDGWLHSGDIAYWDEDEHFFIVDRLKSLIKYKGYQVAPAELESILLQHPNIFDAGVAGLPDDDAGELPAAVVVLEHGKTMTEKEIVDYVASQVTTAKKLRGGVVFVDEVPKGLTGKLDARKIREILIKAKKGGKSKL
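Purified P. pyralis luciferase, 10 nM final, with Km-level 10 uM D-luciferin and 10 uM ATP in 50 mM Tris acetate pH 7.5, 10 mM Mg acetate, 0.01% Tween-20, 0.05% BSA; 6-point qHTS titration about 60 µM downward; luminescence read.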
NPC1 prom act: activators of NPC1 promoter; Huh7 NPC1 promoter luciferase reporter, 24 h; Potency, µM (top dose mostly 9.22 µM), inactives show at the highest dose activation, actives largely listed as activators; 320,000 tested, 2.4% active; AID 485313; also: % of control where 0% means no effect; nearly all actives have a fitted effect of over 60% in size
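Readout is luciferase luminescence, reflecting NPC1 promoter activation in stably transfected Huh7 cells after 24 h compound exposure at 37 °C in reduced-serum medium with 10% FBS.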
SMN2 splice enh: enhancers of SMN2 splice variant expression. Potency, µM (highest dose often 46.1 µM), for the others: at the highest dose activity change, positive = activation, hits mostly activators. AID 1458. HEK293 SMN2-luciferase splicing reporter, luminescence, 30-36 h. 210,000 tested, 2.8% active; also: % of control where 0% means no effect; nearly all actives have a fitted effect of over 55% in size
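HEK293 cells carry an SMN2 […]–luciferase reporter in which exon 7 inclusion puts luciferase in frame. Cells were plated 10-12 h before compound addition, then incubated 30-36 h at 37C. ONE-Glo luminescence was read; sodium butyrate at 4.5 mM final served as control.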
The depositor's hits bear a star; ? = inconclusive; / = not tested or not shown; [ ] = dose if it differs, or a comment. Calls follow the shape of the dose curve; as a rule, active = well fitted curve in the direction sought with a large enough effect; inconclusive = small, poorly fitted or top-dose-only effect, or another doubt; inactive = no such curve, though single readings can be large; an effect the other way counts as inactive or inconclusive. Potency is read from the fitted curve at half-maximal effect.

SMILES	Rab9 promoter act	ELG1 genotox	ELG1 DNA repair	FLuc modulator	NPC1 prom act	SMN2 splice enh
CCn1cc(C(=O)NCCCN(C)c2ccccc2)c(=O)c2cc(S(=O)(=O)N(C)C)ccc21	-5%	-13%	?	0%	-1%	-4%
COc1cccc(OC)c1C(=O)Nc1cc(C)nn1-c1nc2ccccc2[nH]1	-1%	-11%	?	2%	-5%	-26%
C=CC1=C2C=C(C3CC3)N(C3CCCCC3)C=C2C(=O)C(C)(OC(=O)c2ccco2)C1=O (stereo not drawn)	/	/	/	/	/	8%[9.22 µM]
N#Cc1c(-n2ncnc2-c2ccccc2Cl)sc2c1CCCCC2	/	/	/	1.9µM*	/	-6%
COc1cc(/C=C2\SC(=S)N(NS(=O)(=O)c3ccc(C)cc3)C2=O)ccc1O	-10%	0%	13%	21µM*	-3%	/
Cc1ccc(-n2ncc3c(NCCCN(C)C)ncnc32)cc1Cl	/	/	/	13µM*	/	/
COc1ccc(NC(=O)CCC(=O)Nc2ccc3nc(N4CCOCC4)cc(C)c3c2)c(OC)c1	2.5µM*	?	?	2.7µM*	?	/
COc1ccc2nc(C)cc(Nc3ccccc3O)c2c1	-10%	-7%	5%	-1%	1%	/
Cc1ccc(C)c(CN2C(=O)c3ccccc3S(=O)(=O)c3ccc(C(=O)NCc4ccccc4)cc32)c1	/	/	/	0%	/	17%
COc1ccc(S(=O)(=O)NCc2ccncc2)cc1OC	-20%	-1%	7.3µM*	4%	-7%	-47%
Cc1oc2ccc(O)c(CN3CCCCCC3)c2c1C(=O)Nc1cccc(C(F)(F)F)c1	/	/	/	-4%	/	-13%
COc1cc(/C=N/Nc2cc(C)nc(N)n2)ccc1O	-4%	?	?	9.5µM*	2%	/
N#Cc1cccc(NC(=O)CSc2nnc(-c3n[nH]c4ccccc34)o2)c1	?	20%	?	-15%	?	13µM*
O=c1c2ccccc2nc2ccc(NCc3ccco3)nn12	?	?	?	11µM*	?	14µM*
Cc1nc2ccccc2c(=O)n1-c1ccc(NC(=O)c2ccccc2[N+](=O)[O-])cc1	/	/	/	-1%	/	/
C=CCn1c(Oc2ccc(C=O)cc2OCC)nc2c1c(=O)n(C)c(=O)n2C	4%	-1%	10%	1%	4%	/
Cc1ccc2[nH]c(O)c(N=NC(=O)c3ccc(NS(=O)(=O)c4cccs4)cc3)c2c1	0%	-4%	-21%	5.4µM*	2%	/
COc1cc(C2CC(=O)c3c([nH]c(C(=O)OCCOC(C)C)c3C)C2)cc(OC)c1OC (stereo not drawn)	-19%	-7%	10µM*	6%	-12%	-59%
Cc1cc(NC(=O)C(C)C)ncc1NC(=O)c1ccccn1	3.2µM*	?	?	?	?	13µM*
Cc1c(-c2nc(N)nc(Nc3ccccc3F)n2)oc2ccccc12	0.89µM*	4µM*	?	3µM*	1.6µM*	11µM*
COc1cc2oc(-c3ccc(O)cc3)cc(=O)c2c(OC)c1O	1%	16µM*	?	24µM*	-2%	/
Cc1cccc(C(=O)Nc2nnc(SCc3cc(=O)n4cccc(C)c4n3)s2)c1	/	/	/	-13%	/	/
CN(C)c1ccc(C2C3CCCc4ccccc4C3=NN2C)cc1 (stereo not drawn)	3.2µM*	9%	?	19µM*	?	/
CN(C)/C=C/C(=O)c1ccncc1	-19%	1%	7%	0%	-6%	0%
Cc1cc(NC(=O)c2ccc(Cl)cc2)no1	3.2µM*	8.2µM*	?	7.6µM*	?	11µM*
SMILES	Rab9 promoter act	ELG1 genotox	ELG1 DNA repair	FLuc modulator	NPC1 prom act	SMN2 splice enh
Cc1ccc(CNC(=O)CN2c3cccc4cccc(c34)S2(=O)=O)cc1	-5%	0%	-18%	15µM*	1%	/
CC(C)Oc1ccc(C(=O)Nc2ccc(N(C)C)cc2)cc1	18%	4.1µM*	?	3.4µM*	19%	/
COc1ccc(-c2cn3nc(N4CCC(C(=O)NCc5ccccc5F)CC4)sc3n2)cc1	/	/	/	-7%	/	/
CC(=O)CSc1ncnc2sc3c(c12)CCC(C)C3 (stereo not drawn)	1%	8%	13%	15µM*	10%	12%
CN(C)c1ccc(CNC(=O)c2cnc3sc(N4CCOCC4)nn3c2=O)cc1	/	/	/	-4%	/	/
CN(C)c1ccc(CNC(=O)C2COc3ccccc3C2)cc1 (stereo not drawn)	/	/	/	-16%	/	/
COc1ccc(/C=N/Nc2cc(C)nc(N)n2)cc1	7%	17%	?	19µM*	11%	?
O=C(NCC(c1ccc2c(c1)OCO2)N1CCOCC1)C(=O)Nc1ccc(Cl)cc1 (stereo not drawn)	/	/	/	-1%	/	/
COc1ccc(CNC(=O)c2oc3c(c2C)-c2nn(Cc4ccc(Cl)cc4)cc2CC3)cc1	/	/	/	5%	/	/
CCCCC(=O)Nc1ccc(C(=O)c2ccccc2)cc1	24%	12%	23%	?	8%	3%
Cc1cccc(CS(=O)(=O)CC2Nc3ccc(C(=O)NCc4ccccc4Cl)cc3NC2=O)c1 (stereo not drawn)	/	/	/	-16%	/	/
COc1cc(/C=C/C(=O)OCC(=O)c2ccc(OC(F)F)cc2)ccc1O	/	1%	18µM*	/	/	/
COCc1cc(C)nc2sc(C(=O)Nc3ccccc3F)c(N)c12	26%	15%	-4%	19µM*	23%	/
COc1ccc(-c2nsc(NC(=O)COc3ccc(C)c(C)c3)n2)cc1	/	/	/	-7%	/	3%
